# Source: PubChem BioAssay (Tox21)
# A number with no mark means an inactive call. Inconclusive results are not listed. Entries that show only a call come without a potency. The source made the active and inactive calls. Unless noted, calls come from the whole dose curve.
# Assays:
# [1] = Nuclear factor erythroid 2-related factor 2/antioxidant responsive element (Nrf2/ARE) small molecule agonists: qHTS cell viability counter screen in human keratinocytes (AID 1919968; active = well fitted curve in the direction sought with a large enough effect in the repeat runs; an effect the other way counts as inactive or inconclusive; note: nearly all actives have a fitted effect of over 55% in size)
# Procedure, shortened: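 KeratinoSens HaCaT cells, 1,500/well, preincubated 5 h, then exposed to compounds in DMSO for 23 h at 37 C/5% CO2. Viability read as CellTiter-Fluor fluorescence after 1 h, in the same wells as the ARE-luciferase read.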
# [2] = Nuclear factor erythroid 2-related factor 2/antioxidant responsive element (Nrf2/ARE) small molecule agonists: luciferase reporter gene qHTS assay in human keratinocytes (AID 1919969); note: nearly all actives have a fitted effect of over 35% in size
# [3] = target: Gonadotropin-releasing hormone receptor (Homo sapiens) (UniProt P30968); test: Human gonadotropin-releasing hormone receptor (GnRHR) small molecule agonists, calcium flux assay in GnRHR-HEK293 cells (AID 1920063); note: nearly all actives have a fitted effect of over 35% in size
# Procedure, shortened: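 HEK293 cells stably expressing human GnRHR were dye-loaded for 1 h at 37 C. Compound was added in agonist mode and fluorescence (Ex/Em 480/540) recorded kinetically for 3 min. Fifteen concentrations, triplicates.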
# [4] = target: KiSS-1 receptor (Homo sapiens) (UniProt Q969F8); test: Human kisspeptin (KISS1R) small molecule agonists, calcium flux assay in KISS1R-HEK293 cells (AID 1920064; active = well fitted curve in the direction sought with a large enough effect in the repeat runs; an effect the other way counts as inactive or inconclusive)
# Procedure, shortened: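 HEK293 cells stably expressing human KISS1R were loaded with calcium dye for 1 h at 37 C, then given compound; fluorescence (Ex/Em 480/540) was read kinetically for 3 min. Fifteen concentrations, triplicate.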
# [5] = G protein-coupled receptor (GPCR) small molecule agonists, calcium flux assay: HEK293 wild type cell line counter screen (AID 1920065)
# Procedure, shortened: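 Wild-type HEK293 cells plated 18 h, loaded with calcium dye 1 h at 37 C, then compounds added in agonist mode (ATP as positive control). Kinetic fluorescence Ex/Em 480/540 recorded 3 min at 1 sec intervals; 15 concentrations, triplicate.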
# [6] = p53 small molecule agonists, cell-based qHTS assay with human liver microsomes (AID 1963577);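 note: p53 response element beta-lactamase reporter cells with liver microsomes plus NADPH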
# Procedure, shortened: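 In this qHTS, p53 response-element beta-lactamase cells receive test compound together with a microsome/NADPH activating system (0.5 mg/mL final each) and are incubated 16 h at 37 C before LiveBLAzer fluorescence detection.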
# [7] = p53 small molecule agonists, cell-based qHTS assay with rat liver microsomes (AID 1963578)
# Procedure, shortened: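 Agonist mode in p53RE-bla reporter cells, with compounds co-incubated 16 h at 37 C alongside 0.5 mg/mL rat liver microsomes and 0.5 mg/mL NADPH (final), followed by a 2 h LiveBLAzer detection step.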
# [8] = p53 small molecule agonists, cell-based qHTS assay with human liver microsomes: qHTS cell viability counter screen (AID 1963579); note: nearly all actives have a fitted effect of over 45% in size
# Procedure, shortened: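 Metabolically activated exposure: compounds, human liver microsomes and NADPH (0.5 mg/mL final apiece) were added to p53RE-bla cells seeded 5 h earlier, left 16 h at 37 C, and then assessed for viability by CellTiter-Glo luminescence.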
# [9] = p53 small molecule agonists, cell-based qHTS assay with rat liver microsomes: qHTS cell viability counter screen (AID 1963580); note: nearly all actives have a fitted effect of over 45% in size
# Procedure, shortened: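 Viability is assessed in parallel with the p53 reporter read: HCT-116 p53RE-bla cells receive compounds plus rat microsomes and NADPH (0.5 mg/mL final apiece), incubate 16 h at 37 C, and then CellTiter-Glo luminescence is recorded.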
# [10] = p53 small molecule agonists, cell-based qHTS assay: qHTS cell viability counter screen (AID 1963581); note: nearly all actives have a fitted effect of over 45% in size
# Procedure, shortened: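 p53RE-bla HCT-116 cells, compounds added 5 h after plating and incubated 16 h at 37 C. Cytotoxicity measured in the same wells as intracellular ATP by CellTiter-Glo luminescence after 30 min at room temperature.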
# [11] = p53 small molecule agonists, cell-based qHTS assay (AID 1963582; active = well fitted activation curve with a large enough effect in the signal ratio in the repeat runs, not every such curve was filed as active; the % refers to the signal ratio)
# Procedure, shortened: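 p53RE-bla reporter cells, compounds added in DMSO after 5 h plating, incubated 16 h at 37 C. Beta-lactamase read via 2 h room-temperature LiveBLAzer B/G FRET substrate, fluorescence intensity.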
# [12] = target: 5-hydroxytryptamine receptor 2A (Homo sapiens) (UniProt P28223); test: 5-hydroxytryptamine receptor 2A (HTR2A) small molecule antagonists, cell-based qHTS assay (AID 1963586); note: nearly all actives have a fitted effect of over 45% in size; note: potency is the fitted concentration of half-maximal effect
# Procedure, shortened: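 Antagonist-mode intracellular calcium assay: DOI (4 nM) added after 5 min compound pre-incubation at room temperature to dye-loaded HTR2A-CHO cells. Fluorescence followed for 3 min, sampled every second.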
# [13] = target: 5-hydroxytryptamine receptor 2A (Homo sapiens) (UniProt P28223); test: 5-hydroxytryptamine receptor 2A (HTR2A) small molecule agonists, cell-based qHTS assay (AID 1963587); note: nearly all actives have a fitted effect of over 30% in size; note: potency is the fitted concentration of half-maximal effect
# Procedure, shortened: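 CHO cells stably expressing human HTR2A, plated 18 h, loaded with calcium dye 1 h at 37 C. Agonist mode: compounds added and intracellular calcium fluorescence recorded kinetically for 2 min at 1 sec intervals.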
# [14] = target: Muscarinic acetylcholine receptor M1 (Homo sapiens) (UniProt P11229); test: Cholinergic receptor muscarinic 1 (CHRM1) small molecule agonists, cell-based qHTS assay (AID 1963589); note: nearly all actives have a fitted effect of over 35% in size
# Procedure, shortened: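 CHO cells stably expressing human CHRM1 were loaded with calcium dye for 1 h at 37 C, then compound was added in agonist mode. Intracellular calcium fluorescence was followed kinetically at 1 s intervals. Fifteen concentrations were tested in three independent runs.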
# [15] = cAMP Responsive Elements (CRE) small molecule agonists, cell-based qHTS assay (AID 1963590)
# Procedure, shortened: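 CRE-bla HEK 293T cells, 2,000/well in DMEM with 10% dialyzed FBS and 25 mM HEPES, pre-incubated 18 h at 37 C, then exposed to compound 3 h at 37 C. Beta-lactamase reporter read with LiveBLAzer B/G FRET substrate after 2 h at room temperature.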
# [16] = cAMP Responsive Elements (CRE) small molecule antagonists, cell-based qHTS assay (AID 1963591; active = well fitted inhibition curve with a large enough effect in the signal ratio in the repeat runs, not every such curve was filed as active; the % refers to the signal ratio)
# Procedure, shortened: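 CRE-bla HEK293T cells plated 18 h, then given compound plus NKH477 at 0.25 uM final for 3 h at 37C. Beta-lactamase reporter read with LiveBLAzer B/G FRET substrate after 2 h at room temperature.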
# [17] = target: Beta-2 adrenergic receptor (Homo sapiens) (UniProt P07550); test: Adrenergic beta2 receptor (ADRB2) small molecule antagonists, cell-based qHTS assay (AID 1963592); note: series mostly up to about 92 µM; nearly all actives have a fitted effect of over 50% in size
# Procedure, shortened: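 Cells (CHO, stable ADRB2 overexpression) incubated 18-20hr at 37C; compounds added from DMSO; agonist mix (1nM isoproterenol, 100uM IBMX, 25uM Ro-20-1724) added; 0.5hr RT; d2-cAMP and anti-cAMP-cryptate added; 1hr RT; 665/615 nm read.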
# [18] = target: D(2) dopamine receptor (Homo sapiens) (UniProt P14416); test: Dopamine D2 receptor (DRD2) small molecule agonists, cell-based qHTS assay (AID 1963594); note: nearly all actives have a fitted effect of over 35% in size
# Procedure, shortened: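 HEK293 cells stably expressing human DRD2, pre-treated with PDE inhibitor Ro20-1724 (0.1 mM final) and compound 10 min at room temperature, then stimulated with NKH477 (200nM […]) for 30 min. cAMP read by HTRF (665/620 nm).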
# [19] = target: D(2) dopamine receptor (Homo sapiens) (UniProt P14416); test: Dopamine D2 receptor (DRD2) small molecule antagonists, cell-based qHTS assay (AID 1963595; active = well fitted inhibition curve with a large enough effect in the signal ratio in the repeat runs, with a control signal flat; the % refers to the signal ratio)
# Procedure, shortened: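 Human DRD2 antagonist qHTS measuring cAMP by HTRF. The cells are exposed to compound for 10 min, then to NKH477 (200 nM) and quinpirole (12 nM) for 30 min at RT, with Ro20-1724 (0.1 mM) present throughout.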
# [20] = target: Muscarinic acetylcholine receptor M1 (Homo sapiens) (UniProt P11229); test: Cholinergic receptor muscarinic 1 (CHRM1) small molecule antagonists, cell-based qHTS assay (AID 1963588); note: nearly all actives have a fitted effect of over 40% in size; note: potency is the fitted concentration of half-maximal effect
# Procedure, shortened: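 CHRM1-CHO calcium-flux assay, antagonist mode. Cells were seeded 18 h, dye-loaded 1 h at 37 C and given compound for 5 min at RT, then acetylcholine was added at 50nM. FDSS fluorescence was read 3 min; 15 concentrations, three runs.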
# Sequence of KiSS-1 receptor (Homo sapiens) (Q969F8 whole entry, looked up): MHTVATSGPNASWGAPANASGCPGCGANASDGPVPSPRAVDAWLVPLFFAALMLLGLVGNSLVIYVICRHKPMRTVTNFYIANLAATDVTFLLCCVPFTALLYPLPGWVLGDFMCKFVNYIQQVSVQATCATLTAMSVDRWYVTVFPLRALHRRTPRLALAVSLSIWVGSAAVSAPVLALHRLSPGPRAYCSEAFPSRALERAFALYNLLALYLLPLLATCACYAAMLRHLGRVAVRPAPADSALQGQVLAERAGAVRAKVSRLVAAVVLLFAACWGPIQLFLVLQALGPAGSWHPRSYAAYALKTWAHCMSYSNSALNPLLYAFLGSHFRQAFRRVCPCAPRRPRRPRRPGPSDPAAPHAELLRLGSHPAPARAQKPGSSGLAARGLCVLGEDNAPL
# Sequence of D(2) dopamine receptor (Homo sapiens) (P14416 whole entry, looked up): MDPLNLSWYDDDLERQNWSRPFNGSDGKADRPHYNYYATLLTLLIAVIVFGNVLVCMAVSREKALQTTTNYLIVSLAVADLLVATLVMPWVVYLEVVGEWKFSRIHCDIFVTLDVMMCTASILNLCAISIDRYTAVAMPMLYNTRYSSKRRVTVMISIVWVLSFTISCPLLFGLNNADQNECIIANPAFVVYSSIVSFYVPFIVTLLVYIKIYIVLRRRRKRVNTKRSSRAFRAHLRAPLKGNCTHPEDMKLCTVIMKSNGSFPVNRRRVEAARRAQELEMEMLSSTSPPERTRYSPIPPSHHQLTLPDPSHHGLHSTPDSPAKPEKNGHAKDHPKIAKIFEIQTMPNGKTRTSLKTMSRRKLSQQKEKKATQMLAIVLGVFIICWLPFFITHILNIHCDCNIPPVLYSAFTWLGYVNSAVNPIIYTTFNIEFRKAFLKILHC
# Sequence of Beta-2 adrenergic receptor (Homo sapiens) (P07550 whole entry, looked up): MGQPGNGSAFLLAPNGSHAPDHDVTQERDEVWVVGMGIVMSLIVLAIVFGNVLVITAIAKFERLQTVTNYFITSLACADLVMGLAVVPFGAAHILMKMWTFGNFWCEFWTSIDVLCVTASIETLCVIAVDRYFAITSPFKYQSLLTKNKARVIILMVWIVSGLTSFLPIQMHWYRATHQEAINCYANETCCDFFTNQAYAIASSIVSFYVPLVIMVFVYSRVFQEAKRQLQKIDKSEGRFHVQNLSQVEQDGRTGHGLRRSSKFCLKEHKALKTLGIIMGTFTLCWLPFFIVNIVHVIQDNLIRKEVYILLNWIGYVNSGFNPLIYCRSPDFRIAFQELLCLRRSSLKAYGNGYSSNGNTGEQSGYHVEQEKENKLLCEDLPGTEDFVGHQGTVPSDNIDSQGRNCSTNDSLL
# Sequence of Gonadotropin-releasing hormone receptor (Homo sapiens) (P30968 whole entry, looked up): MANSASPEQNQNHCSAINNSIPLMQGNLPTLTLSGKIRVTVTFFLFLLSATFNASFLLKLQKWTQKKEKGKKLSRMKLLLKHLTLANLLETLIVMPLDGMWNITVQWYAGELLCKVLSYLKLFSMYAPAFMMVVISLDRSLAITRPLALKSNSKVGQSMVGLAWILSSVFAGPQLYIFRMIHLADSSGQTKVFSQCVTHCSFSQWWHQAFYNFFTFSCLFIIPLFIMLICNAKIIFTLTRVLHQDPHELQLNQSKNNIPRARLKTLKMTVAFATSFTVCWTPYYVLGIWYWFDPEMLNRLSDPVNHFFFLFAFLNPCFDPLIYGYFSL
# Sequence of Muscarinic acetylcholine receptor M1 (Homo sapiens) (P11229 whole entry, looked up): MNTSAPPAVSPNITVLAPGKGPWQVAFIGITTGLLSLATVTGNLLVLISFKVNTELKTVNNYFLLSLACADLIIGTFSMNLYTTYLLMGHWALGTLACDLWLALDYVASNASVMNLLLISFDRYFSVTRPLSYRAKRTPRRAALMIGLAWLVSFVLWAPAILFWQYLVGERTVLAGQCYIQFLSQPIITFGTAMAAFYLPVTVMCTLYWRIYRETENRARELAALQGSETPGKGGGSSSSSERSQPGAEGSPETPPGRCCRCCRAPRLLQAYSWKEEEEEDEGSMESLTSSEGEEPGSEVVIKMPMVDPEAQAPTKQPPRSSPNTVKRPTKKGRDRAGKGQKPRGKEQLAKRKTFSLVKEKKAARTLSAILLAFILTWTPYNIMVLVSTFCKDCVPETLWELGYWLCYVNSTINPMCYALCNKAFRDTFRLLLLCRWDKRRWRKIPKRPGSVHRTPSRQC
# Sequence of 5-hydroxytryptamine receptor 2A (Homo sapiens) (P28223 whole entry, looked up): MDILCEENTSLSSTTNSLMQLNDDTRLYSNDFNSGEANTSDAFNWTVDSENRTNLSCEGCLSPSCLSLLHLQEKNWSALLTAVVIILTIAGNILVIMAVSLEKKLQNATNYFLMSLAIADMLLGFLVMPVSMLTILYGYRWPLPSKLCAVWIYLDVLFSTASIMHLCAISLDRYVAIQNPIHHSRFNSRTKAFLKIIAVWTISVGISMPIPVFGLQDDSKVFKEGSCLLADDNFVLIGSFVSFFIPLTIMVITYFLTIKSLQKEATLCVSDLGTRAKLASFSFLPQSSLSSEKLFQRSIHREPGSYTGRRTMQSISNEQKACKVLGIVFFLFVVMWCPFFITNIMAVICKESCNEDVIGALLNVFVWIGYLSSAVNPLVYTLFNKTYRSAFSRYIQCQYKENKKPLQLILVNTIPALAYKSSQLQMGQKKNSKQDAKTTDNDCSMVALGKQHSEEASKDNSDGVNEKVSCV
smiles,measurement,setting,value
CCCCCCCCCCCCCN1CC(C)OC(C)C1 (stereo not drawn),Potency,[1],inactive
same,Potency,[2],inactive
same,Potency,[3],inactive
same,Potency,[4],inactive
same,Potency,[5],inactive
same,Potency,[6],inactive
same,Potency,[7],inactive
same,Potency,[8],inactive
same,Potency,[9],inactive
same,Potency,[10],inactive
same,Potency,[11],inactive
same,Potency,[12],inactive
same,Potency,[13],inactive
same,Potency,[14],inactive
same,Potency,[15],inactive
same,Potency,[16],inactive
same,Potency,[17],inactive
same,Potency,[18],inactive
same,Potency,[19],inactive
COc1cc(CCN)cc(OC)c1OC,Potency,[1],inactive
same,Potency,[2],inactive
same,Potency,[3],inactive
same,Potency,[4],inactive
same,Potency,[5],inactive
same,Potency,[6],inactive
same,Potency,[7],inactive
same,Potency,[8],inactive
same,Potency,[9],inactive
same,Potency,[10],inactive
same,Potency,[11],inactive
same,Potency,[12],182 nM (active)
same,Potency,[13],75.2 nM (active)
same,Potency,[20],inactive
same,Potency,[14],inactive
same,Potency,[15],inactive
same,Potency,[16],inactive
same,Potency,[18],inactive
same,Potency,[19],inactive
COC1CC(=C(c2cccs2)c2cccs2)C[N+](C)(C)C1 (stereo not drawn),Potency,[1],inactive
same,Potency,[2],inactive
same,Potency,[3],inactive
same,Potency,[4],inactive
same,Potency,[5],inactive
same,Potency,[6],inactive
same,Potency,[7],inactive
same,Potency,[8],inactive
same,Potency,[9],inactive
same,Potency,[10],inactive
same,Potency,[11],inactive
same,Potency,[12],inactive
same,Potency,[13],inactive
same,Potency,[14],inactive
same,Potency,[15],inactive
same,Potency,[16],inactive
same,Potency,[17],inactive
CCN(CC)CCOC(=O)C(C)(c1ccccc1)c1ccccc1,Potency,[1],inactive
same,Potency,[2],inactive
same,Potency,[3],inactive
same,Potency,[4],inactive
same,Potency,[5],inactive
same,Potency,[6],inactive
same,Potency,[7],inactive
same,Potency,[8],inactive
same,Potency,[9],inactive
same,Potency,[10],inactive
same,Potency,[11],inactive
same,Potency,[13],inactive
same,Potency,[20],13 nM (active)
same,Potency,[14],inactive
same,Potency,[15],inactive
same,Potency,[16],inactive
same,Potency,[17],inactive
same,Potency,[18],inactive
same,Potency,[19],inactive
O=C(Cl)C(Cl)(Cl)Cl,Potency,[1],inactive
same,Potency,[2],inactive
same,Potency,[3],inactive
same,Potency,[4],inactive
same,Potency,[5],inactive
same,Potency,[6],inactive
same,Potency,[7],inactive
same,Potency,[8],inactive
same,Potency,[9],inactive
same,Potency,[10],inactive
same,Potency,[11],inactive
same,Potency,[12],inactive
same,Potency,[20],inactive
same,Potency,[14],inactive
same,Potency,[15],inactive
same,Potency,[16],inactive
same,Potency,[18],inactive
same,Potency,[19],inactive
CCCCCCC(=O)CCCCCC/C=C/C[C@@H](O)[C@H](O)[C@@](N)(CO)C(=O)O,"activity change, negative = cytotoxicity",[1],-1.3% [at 19 µM]
same,"activity, positive = activation",[2],-3.71% [at 19 µM]
same,activity change,[3],"0.629% [at 11.8 µM, stronger effect = higher value]"
same,activation,[4],0.0857% [at 15.8 µM]
same,activation,[5],0.714% [at 11.8 µM]
same,activation,[6],4.34% [at 13.5 µM]
same,activation,[7],0.608% [at 13.6 µM]
same,"activity change, negative = cytotoxicity",[8],0.682% [at 13.5 µM]
same,"activity change, negative = cytotoxicity",[9],-0.611% [at 13.5 µM]
same,"activity change, negative = cytotoxicity",[10],17.4% [at 13.5 µM]
same,activation,[11],0.605% [at 13.5 µM]
same,"activity, negative = inhibition",[12],87.4% [at 12.7 µM]
same,activation,[13],2.62% [at 15.9 µM]
same,"activity, negative = inhibition",[20],3.07% [at 12.6 µM]
same,activation,[14],-0.559% [at 15.8 µM]
same,activation,[15],3.57% [at 19 µM]
same,"activity change, negative = inhibition",[16],-12.2% [at 18.9 µM]
same,"activity change, negative = inhibition",[17],9.53% [at 19 µM]
same,"activity change, negative = inhibition",[19],0.928% [at 18.9 µM]
C[C@]12CC[C@H]3[C@@H](CCC4=CC(=O)CC[C@@]43C)[C@@H]1CC[C@@H]2C(=O)O,Potency,[1],inactive
same,Potency,[2],inactive
same,Potency,[3],inactive
same,Potency,[4],inactive
same,Potency,[5],inactive
same,Potency,[6],inactive
same,Potency,[7],inactive
same,Potency,[8],inactive
same,Potency,[9],inactive
same,Potency,[10],inactive
same,Potency,[11],inactive
same,Potency,[12],inactive
same,Potency,[13],inactive
same,Potency,[20],inactive
same,Potency,[14],inactive
same,Potency,[17],inactive
same,Potency,[19],inactive
